Measurements taken from PMC5540273 (PLoS ONE, 2017).

Experiments:
Conditions in all cases: concentration: 1 μM,replicates: in singlicate; n = 1
[1] = tested on: CAMK1
[2] = tested on: CAMK2A
[3] = tested on: CAMK2B
[4] = tested on: CAMK2D
[5] = tested on: CAMK2G
[6] = tested on: CAMK4
[7] = tested on: CAMKK1
[8] = tested on: CAMKK2
[9] = tested on: CASK
[10] = tested on: T1, CDC2L1
T1 construct: gene CDK11B

[11] = tested on: CDC2L2
[12] = tested on: T2, CDC2L5
T2 construct: gene CDK13

[13] = tested on: T3, CDK11
T3 construct: gene CDK19

[14] = tested on: CDK2
[15] = tested on: CDK3
[16] = tested on: CDK4-cyclinD1
[17] = tested on: CDK4-cyclinD3
[18] = tested on: CDK4
[19] = tested on: CDK5
[20] = tested on: CDK7
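Also: KINOMEscan kinase panel screen.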

## Cc1ccc(Nc2ccnc(Nc3ccc4c(c3)CS(=O)(=O)C4)n2)cc1O.Cl [GW579362]
[1]
  %Inh: 62%
[2]
  %Inh: 0%
[3]
  %Inh: 0%
[4]
  %Inh: 29%
[5]
  %Inh: 42%
[6]
  %Inh: 0%
[7]
  %Inh: 24%
[8]
  %Inh: 31%
[9]
  %Inh: 12%
[10]
  %Inh: 44%
[11]
  %Inh: 46%
[12]
  %Inh: 0%
[13]
  %Inh: 0%
[14]
  %Inh: 89%
[15]
  %Inh: 77%
[16]
  %Inh: 88%
[17]
  %Inh: 73%
[18]
  %Inh: 43%
[19]
  %Inh: 95%
[20]
  %Inh: 23%

## CCNCC(Cc1ccccc1)NC(=O)c1cc(Br)c(-c2ccnc3[nH]ccc23)s1.Cl.Cl (stereo not shown) [GSK1383280]
[1]
  %Inh: 41%
[2]
  %Inh: 0%
[3]
  %Inh: 0%
[4]
  %Inh: 23%
[5]
  %Inh: 34%
[6]
  %Inh: 21%
[7]
  %Inh: 19%
[8]
  %Inh: 25%
[9]
  %Inh: 0%
[10]
  %Inh: 16%
[11]
  %Inh: 22%
[12]
  %Inh: 0%
[13]
  %Inh: 39%
[14]
  %Inh: 0%
[15]
  %Inh: 12%
[16]
  %Inh: 0%
[17]
  %Inh: 6%
[18]
  %Inh: 0%
[19]
  %Inh: 0%
[20]
  %Inh: 24%

## Cl.c1ccc(Oc2ccc(Nc3ccnc4cc(-c5ccc(CN6CCNCC6)o5)ccc34)cc2)nc1 [GW567142]
[1]
  %Inh: 29%
[2]
  %Inh: 0%
[3]
  %Inh: 0%
[4]
  %Inh: 3%
[5]
  %Inh: 0%
[6]
  %Inh: 0%
[7]
  %Inh: 0%
[8]
  %Inh: 0%
[9]
  %Inh: 0%
[10]
  %Inh: 0%
[11]
  %Inh: 16%
[12]
  %Inh: 0%
[13]
  %Inh: 10%
[14]
  %Inh: 0%
[15]
  %Inh: 0%
[16]
  %Inh: 0%
[17]
  %Inh: 0%
[18]
  %Inh: 14%
[19]
  %Inh: 0%
[20]
  %Inh: 52%

## Cc1cccc2c(-c3ccncc3)c(-c3ccc(F)cc3)nn12.Cl [GW461487]
[1]
  %Inh: 0%
[2]
  %Inh: 0%
[3]
  %Inh: 0%
[4]
  %Inh: 29%
[5]
  %Inh: 32%
[6]
  %Inh: 0%
[7]
  %Inh: 0%
[8]
  %Inh: 11%
[9]
  %Inh: 3%
[10]
  %Inh: 0%
[11]
  %Inh: 0%
[12]
  %Inh: 0%
[13]
  %Inh: 0%
[14]
  %Inh: 0%
[15]
  %Inh: 0%
[16]
  %Inh: 0%
[17]
  %Inh: 0%
[18]
  %Inh: 36%
[19]
  %Inh: 0%
[20]
  %Inh: 0%

## O=C(Nc1cccc(Oc2ccc3nccn3n2)c1)Nc1cccc(C(F)(F)F)c1
[1]
  %Inh: 5%
[2]
  %Inh: 0%
[3]
  %Inh: 0%
[4]
  %Inh: 0%
[5]
  %Inh: 0%
[6]
  %Inh: 0%
[7]
  %Inh: 5%
[8]
  %Inh: 0%
[9]
  %Inh: 26%
[10]
  %Inh: 1%
[11]
  %Inh: 6%
[12]
  %Inh: 13%
[13]
  %Inh: 98.7%
[14]
  %Inh: 0%
[15]
  %Inh: 32%
[16]
  %Inh: 33%
[17]
  %Inh: 0%
[18]
  %Inh: 0%
[19]
  %Inh: 0%
[20]
  %Inh: 0%

## CCOC(=O)N1CCC(n2cnc(-c3ccc(F)cc3)c2-c2ccnc(N)n2)CC1 [SB-219952]
[1]
  %Inh: 0%
[2]
  %Inh: 0%
[3]
  %Inh: 0%
[4]
  %Inh: 0%
[5]
  %Inh: 8%
[6]
  %Inh: 12%
[7]
  %Inh: 0%
[8]
  %Inh: 0%
[9]
  %Inh: 0%
[10]
  %Inh: 11%
[11]
  %Inh: 23%
[12]
  %Inh: 30%
[13]
  %Inh: 29%
[14]
  %Inh: 0%
[15]
  %Inh: 0%
[16]
  %Inh: 24%
[17]
  %Inh: 6%
[18]
  %Inh: 32%
[19]
  %Inh: 0%
[20]
  %Inh: 30%

## CN1CCN(CCCNc2nccc(-c3c(-c4ccc(F)cc4)nn4cc(C(N)=O)ccc34)n2)CC1 [GW622475]
[1]
  %Inh: 31%
[2]
  %Inh: 0%
[3]
  %Inh: 0%
[4]
  %Inh: 21%
[5]
  %Inh: 37%
[6]
  %Inh: 0%
[7]
  %Inh: 11%
[8]
  %Inh: 30%
[9]
  %Inh: 3%
[10]
  %Inh: 6%
[11]
  %Inh: 17%
[12]
  %Inh: 0%
[13]
  %Inh: 40%
[14]
  %Inh: 0%
[15]
  %Inh: 18%
[16]
  %Inh: 0%
[17]
  %Inh: 0%
[18]
  %Inh: 20%
[19]
  %Inh: 0%
[20]
  %Inh: 0%

## N#Cc1cccc(C(=O)NC2CCN(c3ccnc(Nc4ccc(F)cc4)n3)C2)c1 (stereo not shown) [GSK1379708]
[1]
  %Inh: 9%
[2]
  %Inh: 0%
[3]
  %Inh: 0%
[4]
  %Inh: 0%
[5]
  %Inh: 0%
[6]
  %Inh: 0%
[7]
  %Inh: 0%
[8]
  %Inh: 0%
[9]
  %Inh: 15%
[10]
  %Inh: 0%
[11]
  %Inh: 0%
[12]
  %Inh: 0%
[13]
  %Inh: 4%
[14]
  %Inh: 0%
[15]
  %Inh: 0%
[16]
  %Inh: 0%
[17]
  %Inh: 0%
[18]
  %Inh: 10%
[19]
  %Inh: 0%
[20]
  %Inh: 0%
